# High-throughput results (PubChem BioAssay)
# GPR151 ag = activates the human receptor GPR151; hit rate 1% among 650,000; Q8TDV0; PathHunter beta-arrestin GPR151 cells, luminescence; activation, % at 11.2 µM; in the data active = activation above about 4.9%
# Target sequence (Q8TDV0 whole entry, looked up): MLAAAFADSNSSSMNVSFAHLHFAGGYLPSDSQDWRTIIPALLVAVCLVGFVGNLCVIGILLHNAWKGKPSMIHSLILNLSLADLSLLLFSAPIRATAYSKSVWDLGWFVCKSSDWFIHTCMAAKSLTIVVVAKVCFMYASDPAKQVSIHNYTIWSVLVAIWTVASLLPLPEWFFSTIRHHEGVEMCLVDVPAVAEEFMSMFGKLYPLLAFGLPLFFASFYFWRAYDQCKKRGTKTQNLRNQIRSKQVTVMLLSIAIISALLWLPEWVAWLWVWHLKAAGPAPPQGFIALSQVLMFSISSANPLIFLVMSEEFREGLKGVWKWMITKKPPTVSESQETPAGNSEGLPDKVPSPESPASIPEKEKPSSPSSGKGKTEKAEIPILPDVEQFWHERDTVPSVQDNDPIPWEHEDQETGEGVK
# TEAD-YAP inh = TEAD-YAP interaction inhibition. HEK-TIYL cells, TEAD-Gal4/YAP UAS-luciferase luminescence. inhibition, % at 9.12 µM. hit rate 1.4% among 640,000. AID 1259422; in the data active = inhibition above about 32%
# FBW7 activator = activators of human E3 ligase FBW7. AlphaScreen FBW7–phospho-cyclin E peptide binding, activator screen. hit rate 0.13% among 650,000. normalized activity (activation), % at 26.1 µM. Q969H0. AID 1259310; in the data active = normalized activity above about 1.9%;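 note: purified mutant Fbw7 with reduced substrate affinity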
# MITF primary = human MITF inhibition, primary screen; AID 1259374; AlphaScreen MITF homodimerization, bead proximity signal; inhibition, % at 2.6 µM; hit rate 0.91% among 650,000; O75030; in the data active = inhibition above about 50%
# Hits are given with their value; - = inactive. A selection: hits, their analogues and other compounds. The true share with any hit is near 3.5%.
SMILES,GPR151 ag,TEAD-YAP inh,FBW7 activator,MITF primary
CC1CC2(C)Oc3ccccc3CC2C(C)C1CNCCCN(C)C (stereo unspecified),-,38,-,-
COC(=O)c1cccc(-n2c(C)cc(/C=C(\C#N)C(=O)Nc3ccccc3)c2C)c1,-,39,-,-
CN1CCN(Cc2n[nH]c(=S)n2-c2cccc(OCc3ccccc3)c2)CC1,-,-,-,-
COc1cc2nc(N(C)C)nc(N)c2cc1OC,-,61,-,-
COCCSc1nnc(NC(=O)C(C)Oc2ccccc2)s1 (stereo unspecified),-,-,-,-
O=[N+]([O-])c1ccc(Oc2sc(=Nc3ccccc3)n(CCO)c2-c2ccccc2)cc1,-,-,-,-
CCOC(=O)c1ccccc1NC(=O)c1cnc(N2CCN(c3ccccn3)CC2)c2ccccc12,-,-,-,-
Oc1cccc(Nc2nc(N3CCOCC3)c3ccccc3n2)c1,-,-,-,-
O=C(N/N=C/c1ccccc1Br)c1cccc2cc[nH]c12,-,-,-,-
COc1ccc(-c2nc(NC3CCN(Cc4ccccc4)CC3)c3ncn(-c4ccsc4)c3n2)cc1,-,-,-,-
O=C(O)c1cc2c3c(c1)C1C=CCC1C(c1ccc(Cl)cc1)N3CC1CC=CC21 (stereo unspecified),-,-,-,87.6
COC(=O)C1=C(C)N(c2ccc(Cl)c(Cl)c2)C(=O)C1,-,35.5,-,-
CCCN1C=C(C(=O)OC)C(c2cccc(Oc3ccccc3)c2)C(C(=O)OC)=C1,-,-,2.1,-
COc1cccc(C(=O)N2CCN(Cc3ccc4ccccc4c3)CC2)c1,-,-,-,-
N/C(=N\OC(=O)/C=C/c1ccccc1Cl)c1ccccn1,-,73.5,-,-
O=C1NC(=O)N(c2ccccc2Cl)C(=O)/C1=C\c1ccc2c(c1)OCO2,-,-,-,-
O=C1CCCN1CCCNc1nc(Nc2ccncc2)nc2c1ncn2-c1ccccc1,-,55,-,-
Fc1ccc(-n2ncc3c(N4CCOCC4)ncnc32)cc1,-,77,-,-
CCc1ccc2c(c1)NC(=O)C2(C)Cc1cccc(C(=O)OC)c1 (stereo unspecified),-,44,-,-
COc1ccc(/C=C2\SC(=Nc3ccc(F)cc3)NC2=O)cc1O,-,52,-,-
Oc1ccc(/C=N/Nc2nnc3c(n2)[nH]c2ccccc23)c(O)c1,-,56,-,-
Clc1ccc(-c2csc(=Nc3ccccc3)n2Cc2cccnc2)cc1,-,-,-,-
Cc1ccccc1OCC(=O)Nc1ccc(Oc2ccc3c(c2)C(=O)NC3=O)cc1,-,52,-,-
O=C1CC(N2CCN(c3ccc(Cl)cc3)CC2)C(=O)N1c1ccccc1F (stereo unspecified),-,-,-,-
O=C(Nc1ccc2c(c1)CN(C(=O)C1CCOC1)CC2)c1ccccc1Cl (stereo unspecified),-,51.4,-,-
SMILES,GPR151 ag,TEAD-YAP inh,FBW7 activator,MITF primary
Cc1ccc2[nH]c(=O)c(CN(CCO)S(=O)(=O)c3cccc4nsnc34)cc2c1,-,48.1,-,-
CCNC(=O)/C(=C\c1ccco1)NC(=O)c1ccc(Br)cc1,-,-,-,-
CC(=O)Nc1ccc(C(=O)N2CCOCC2)cc1,-,-,-,-
CC1=CC2=NC(=O)/C(=C\c3ccc(OCCOc4cccc(C)c4)cc3)C(=N)N2O1,-,-,2.2,-
COc1ccc(C)cc1NC(=O)NCCNc1cc(-n2nc(C)cc2C)ncn1,-,51,-,-
O=C1NC(=Nc2ccccc2)S/C1=C/c1ccccc1,-,-,-,-
Cc1cc(=O)n2nc(N3CCCC(C(=O)N4CCN(c5ccccc5)CC4)C3)sc2n1 (stereo unspecified),-,-,-,-
Cc1ccc(OCC(=O)N/N=C/c2ccc(Br)cc2)cc1,-,-,-,-
CCOc1cccc2nc(NC(=O)c3ccc(Oc4ccccc4)cc3)sc12,-,-,-,-
Cc1ccnc(NC(=O)Cn2ncc3c2-c2cc(C)ccc2OC3)c1,-,-,-,-
CCN(CC)c1ccc(/C=N\Nc2ncc(F)c(N3CCOCC3)n2)c(O)c1,-,37,-,62
CCC(C)(C)c1ccc(OCCCC[n+]2ccc(C)cc2)c(C(C)(C)CC)c1,-,45,-,-
c1cncc(CNc2nc(Nc3ccc(N4CCOCC4)cc3)nc3c2ncn3-c2ccsc2)c1,-,56.5,-,-
COc1ccc(C(=O)C(Cl)c2ccc(OC)cc2)cc1 (stereo unspecified),-,-,-,-
CCOC(=O)C1(C(F)(F)F)N=C(c2ccccc2)OC(N(C)C)=N1 (stereo unspecified),-,-,-,-
CCn1c2ccccc2c2cc(/C=C(\C#N)c3nn(CCO)c(N)c3C#N)ccc21,-,48.5,-,-
Cc1cc2nc(C3CCCCN3C(=O)CCc3c(C)noc3C)[nH]c2cc1C (stereo unspecified),-,-,-,-
CN(C)S(=O)(=O)c1cccc(-c2cn3cc(Cl)ccc3n2)c1,-,-,-,-
COC(=O)Cn1c(SCc2cc(C)ccc2C)nc2ccsc2c1=O,-,63.1,-,-
COc1ccc(C(=O)On2c(-c3cccc(Cl)c3)nc3ccccc3c2=O)cc1Br,-,-,-,-
CCOc1ccc(NC(=O)c2ccc(F)c(S(=O)(=O)N3CCN(C4CCCCC4)CC3)c2)cc1,-,34,-,-
C=CCOc1ccc(/C=C2\SC(=S)N(CCCC(=O)O)C2=O)cc1,-,80.2,-,-
CCOc1cccc(NC(=O)C2CC(=O)N(C)C(=Nc3ccccc3OC)S2)c1 (stereo unspecified),-,-,-,-
CC(C)n1c(Nc2ccc(N3CCOCC3)cc2)nc2c(Nc3ccc(N4CCOCC4)cc3)ncnc21,-,-,-,-
COc1cc2nc(-c3ccccc3)nc(Nc3ccc(OCCN4CCCCC4)cc3)c2cc1OC,-,-,-,-
SMILES,GPR151 ag,TEAD-YAP inh,FBW7 activator,MITF primary
Cc1cccc2sc(NC(=O)CSc3nnnn3-c3ccccc3)nc12,-,-,2.0,-
COCCCNC(=O)/C(C#N)=C/c1c(Oc2cc(C)cc(C)c2)nc2c(C)cccn2c1=O,-,33,-,-
O=C(Cc1ccccc1)Nc1ccc(N2C(=O)c3ccc4c5c(ccc(c35)C2=O)CC4)cc1,-,43,-,-
Cc1cc(OCC(=O)NCCCN2CCCC2=O)ccc1Cl,-,-,-,-
CCOC(=O)c1ccc(NC(=O)c2ccc(Br)c(S(=O)(=O)N3CCCCC3)c2)cc1,-,48.9,-,-
CN(C)c1ccc(/C=C2\N=C(c3ccccc3F)OC2=O)cc1,-,-,-,-
CCOc1cc(C#N)c(NC(=O)c2ccco2)cc1OCC,-,52,-,-
Cc1ccn2c(-c3csc(Nc4ccc(Cl)cc4)n3)c(C)nc2c1,-,55,-,-
Nc1c(C(=O)Nc2ccc(F)cc2)nnn1Cc1cccc(Cl)c1,-,33,-,-
CS(=O)(=O)N1CN(S(C)(=O)=O)c2ccccc21,-,-,-,-
CN(C)c1ccc(-c2ccc(OC3CCN(S(C)(=O)=O)CC3)cc2)cn1,-,-,-,-
CC1=C(C(=O)OC(C)C)C(c2c(F)cccc2Cl)CC(=O)N1 (stereo unspecified),-,-,-,-
Cc1sc2nc(C3CCCN(C(=O)C(C)(C)C)C3)[nH]c(=O)c2c1C (stereo unspecified),-,91.6,-,-
Cc1ccc(-n2c(SCC(=O)Nc3ccc(C)c(C)c3)nc3n[nH]c(C)c3c2=N)cc1,-,-,-,-
Cc1ccc([N+](=O)[O-])cc1NC(=O)c1c(-c2c(Cl)cccc2Cl)noc1C,-,-,-,-
CCn1nc(-c2ccc(OC)cc2)nc2c(=O)n(C)c(=O)nc1-2,-,96,-,-
C=CCOc1ccc(C(=O)Nc2ccccn2)cc1,-,52,-,-
CC(C)CC(NC(=O)CN(C)C)c1nnc2n1CCN(C(=O)/C=C/c1cccs1)CC2 (stereo unspecified),-,-,-,-
